# Data taken from ChEMBL document CHEMBL3988442, “University of Dundee, Small-Polar-MMV Screening Library” (2021).
# Hit rate of the full screen: of about 48,000 compounds, about 13,000 (27%) showed an effect of 50% or more. The list shows a part of the results.
# Tested on: Wolbachia pipientis
# Test: Anti-Wolbachia Cell-Based Screen
# Assay type: functional
# Parameters: scale not given: in the data most compounds retested in dose-response had high values
# Conditions: 5 µM
row,SMILES,Percent Effect [%]
1,Cc1ccc(CN2CCC3(CC2)CC3CN(C)Cc2cccnc2)o1.O=C(O)C(F)(F)F.O=C(O)C(F)(F)F.O=C(O)C(F)(F)F (configuration not stated),5.127
2,Cc1ccc(N2CCCC(N(C)Cc3nnc(C4CC4)o3)C2)nn1 (configuration not stated),-13.84
3,N#Cc1ccnc(N2CCC(c3nccn3Cc3cscn3)CC2)c1,9.295
4,Cc1nc(CCCNC(=O)C2CC(=O)N(C3CC3)C2)sc1C (configuration not stated),0.5008
5,Cc1cnn(CC2CCCCN2C(=O)c2cnc3n[nH]c(C)c3c2)c1 (configuration not stated),131.8
6,O=C(O)C1(Oc2ccccc2F)CCN(C/C=C/c2ccco2)CC1,10.04
7,COc1cccc(CN2CCC3(CCN(C(=O)C4CC=CC4)CC3)C2)c1.O=C(O)C(F)(F)F,2.015
8,CCn1nc(C)c(C(=O)N2C[C@@H](CN(C)C)[C@@H](CO)C2)c1C,106.8
9,Cc1ccc(-c2nc(C3CCN(C(=O)c4cnn(C)c4)CC3)no2)cn1,103.5
10,Cc1nc(C)c(C(=O)NCc2nc3cccc(C)c3n2C)o1,31.6
11,CCOCC1CN(c2ccc(C)nn2)Cc2cnn(CC)c21.O=C(O)C(F)(F)F.O=C(O)C(F)(F)F (configuration not stated),109.7
12,CCN(CC)C(=O)N1CCN(C(=O)C2CCCc3[nH]ncc32)CC1 (configuration not stated),-7.717
13,Cc1cnn(CC2CCCN2Cc2nnc(C3CC3)o2)c1 (configuration not stated),113.6
14,CCc1nnc(CN(C)Cc2nc(-c3ccccc3Cl)oc2C)o1,-2.214
15,CNC(=O)NC(=O)C(C)N1CCCc2cc(OC)ccc2C1 (configuration not stated),-11.16
16,CNc1cncc(C2CCCN2Cc2ccccc2OCC(=O)O)n1 (configuration not stated),-10.59
17,COc1ccc(-c2n[nH]cc2CN(C)CCc2scnc2C)c(F)c1,-15.83
18,Cc1nc(CCNC(=O)NC2CCCN(c3ncccn3)C2)cs1 (configuration not stated),107.1
19,CCc1nnsc1C(=O)N1CCCN(Cc2ccccc2)CC1,-10.59
20,Cl.c1cc(CNCc2ccc3c(c2)CCO3)cc(N2CCOCC2)n1,-6.468
21,O=C(NCCn1ccc(-c2ccccn2)n1)c1ccncc1,-7.154
22,Cc1ccoc1C(=O)N1CC[C@@H]2CN(C3CCOCC3)CCO[C@@H]2C1.O=C(O)C(F)(F)F,107.8
23,Cc1nc(C2CCCN(C(=O)c3cccc4c3OCO4)C2)no1 (configuration not stated),12.92

row,SMILES,Percent Effect [%]
1,CCC(Nc1nnnn1-c1ccccc1)C(=O)NC1CCSCC1 (configuration not stated),2.585
2,CC(C)(C)NC(=O)Cn1cc(C(N)=O)c(-c2ccccc2)n1,6.588
3,CC(=O)N1CCOC[C@H](OCC(=O)N(C)C)C1,-10.39
4,CCN1CCN(c2ccc(C(=O)NC(C)C(=O)N(C)C)cc2)CC1 (configuration not stated),1.595
5,Cc1ncc(CNC2CCc3nc(C(C)C)nn3C2)s1 (configuration not stated),101
6,Cc1ccc(CNC(=O)c2oc3ccccc3c2CN(C)C)n1C,-0.2654
7,CC(C)OCc1nn(C)c2c1CCN(Cc1ccco1)C2.O=C(O)C(F)(F)F,-9.352
8,CS(=O)(=O)NCCNC(=O)C1(c2ccc(F)cc2)CC1,10.89
9,O=C(O)C(F)(F)F.c1ccn(Cc2noc3c2CN(Cc2ccsc2)CC3)c1,-2.985
10,OCc1ccc(-c2c(-c3ccccc3)ncn2CCN2CCOCC2)o1,6.374
11,Cc1cccc(NC(=O)CNC(=O)c2ccccc2F)c1,-4.999
12,CN(CC1(CO)CC1)C(=O)C1CCC(=O)N(Cc2ccc(Cl)cc2)C1 (configuration not stated),-2.442
13,CN(CCNC(=O)N1CCN(Cc2ccon2)CC1)C1CCCC1,-5.523
14,Cn1ccc(C(=O)Nc2cc(F)ccc2OCC2CCCO2)cc1=O (configuration not stated),108.3
15,c1cnnc(N2CCCC2CNCc2cccs2)c1 (configuration not stated),108.7
16,Cc1cc(N2CCC(n3cc(CN4CCNCC4)nn3)CC2)ccn1,-4.274
17,Cc1cnn(C(C)C2CC2)c1NC(=O)c1ccc(Cn2cnnn2)cc1 (configuration not stated),7.746
18,COC(=O)C(C)(C)NC(=O)C1CC(=O)N(CC2CC2)C1 (configuration not stated),110.1
19,CC(C)c1nn(C)c(N(C)C)c1CNCc1ccnn1C,10.31
20,CC(C1CC1)N(C(=O)CNc1ccc(C#N)cc1)C1CC1 (configuration not stated),-11.75
21,CS(=O)(=O)NCCCn1ccc2ccccc21,3.407
22,CCc1c(NCc2ccc(F)cc2)cnn1CC(C)C,0.9512
23,Cc1ccc2c(c1)C(NC(=O)N(C)C)CC21CCN(C)CC1.O=C(O)C(F)(F)F (configuration not stated),102.1

row,SMILES,Percent Effect [%]
1,O=C(NCCO)Nc1cnc2cc(Cl)ccc2c1O,99.99
2,Cc1nn(C)c(C)c1C1CCCN1C(=O)CCNc1ncccn1 (configuration not stated),2.112
3,Cc1cc(NC(N)=O)ccc1C(=O)N(C)C,10.57
4,Cc1ccc(-c2ccnc(N[C@H]3COC[C@@H]3N3CCCC3)n2)c(C)n1,-11.11
5,COc1cccc(CNc2nc(C)cc(C)n2)c1OC,34.66
6,Cc1c(C(=O)N(C)C)cccc1N(C)S(C)(=O)=O,107
7,CCCN1CCN(Cc2cc(Cl)cc(Cl)c2)[C@H]2CS(=O)(=O)C[C@H]21,3.846
8,Cl.O=C(C1CCC1)N1C[C@@H](c2ccsc2)[C@@H]2CN(C3CCCCC3)CC[C@@H]21,144.1
9,Fc1cccc(-n2ccc(CN3CCCCC3Cn3cncn3)n2)c1 (configuration not stated),-7.7
10,Cc1ccc(NCc2cn3c(n2)CN(Cc2ccoc2)CC3)nn1.O=C(O)C(F)(F)F.O=C(O)C(F)(F)F,8.385
11,CC(CNC(=O)c1ccc(C#N)cc1)N1CCc2ccccc21 (configuration not stated),-4.664
12,CC(=O)N1CCCN(Cc2ccon2)c2ccccc21,1.908
13,CN1CC(C(=O)N(C)Cc2cc(-c3cccnc3)no2)NC1=O (configuration not stated),-3.484
14,c1ccc(CN2CCC3(CC2)Nc2ccccc2CO3)cc1,107.9
15,Cc1noc(C)c1CN(C)C(=O)c1cnc(C2CC2)nc1O,-11.89
16,Cc1nsc(N2CCN(CC(=O)NCc3ccc(F)cc3)CC2)n1,-5.243
17,COc1ccccc1NC(=O)CC(C)NCc1scnc1C (configuration not stated),-14.83
18,COc1ccc(F)cc1CN1CCN(Cc2nccn2C)C(C)C1 (configuration not stated),-0.7274
19,CCCn1ncc2c(C(=O)Nc3n[nH]c(SC)n3)cc(C3CC3)nc21,6.515
20,COc1ccccc1-c1noc(CNc2ccc(F)cc2OCCO)n1,0.4936
21,CCn1ccnc1CN1CCC(N(C)Cc2ncc(C)o2)C1 (configuration not stated),-2.074
